PHOSPHO1 block – inhibitors of human PHOSPHO1 phosphatase; Q8TCT1; recombinant PHOSPHO1, absorbance phosphatase assay; inhibition, % at 13.3 µM; 290,000 compounds, 1.1% hits; in the data active means inhibition above about 60%
Wnt act – activators of Wnt/beta-catenin signaling | AID 743398 | 300,000 compounds, 1.2% hits | Wnt/beta-catenin reporter cell assay, activator, plate reader | activation, % at 9.35 µM; in the data active means activation above about 30%, passing the limit was not always enough
MITF TRPM1 HTS – increases MITF-driven TRPM1 promoter luciferase signal; SK-MEL-5 TRPM1-promoter luciferase, 24 h; % of positive control, neutral wells = 0; activation, % at 12.5 µM; 300,000 compounds, 0.75% hits; AID 588334;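 active means mean activation of at least 80% with every replicate also reaching 80%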
esBAF inh – blocks esBAF chromatin remodeling in mouse ES cells; Bmi1-luciferase knock-in reporter, 24 h; 100% = twice the neutral-well signal; reporter increase, % at 12.5 µM; 350,000 compounds, 2% hits; in the data active means activation above about 40%;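 further: a rise in the Bmi1 reporter signal indicates esBAF inhibition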
APOBEC3G inh – inhibitors of human APOBEC3G DNA deaminase. inhibition, % at 20 µM. recombinant A3G, ssDNA deamination FAM/TAMRA fluorescence. 330,000 compounds, 0.28% hits. Q9HC16;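 active means inhibition of at least 40% at 20 µM, with no more than 30% in the related APOBEC3A deaminase screen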
Target sequence (Q9HC16 whole entry, looked up): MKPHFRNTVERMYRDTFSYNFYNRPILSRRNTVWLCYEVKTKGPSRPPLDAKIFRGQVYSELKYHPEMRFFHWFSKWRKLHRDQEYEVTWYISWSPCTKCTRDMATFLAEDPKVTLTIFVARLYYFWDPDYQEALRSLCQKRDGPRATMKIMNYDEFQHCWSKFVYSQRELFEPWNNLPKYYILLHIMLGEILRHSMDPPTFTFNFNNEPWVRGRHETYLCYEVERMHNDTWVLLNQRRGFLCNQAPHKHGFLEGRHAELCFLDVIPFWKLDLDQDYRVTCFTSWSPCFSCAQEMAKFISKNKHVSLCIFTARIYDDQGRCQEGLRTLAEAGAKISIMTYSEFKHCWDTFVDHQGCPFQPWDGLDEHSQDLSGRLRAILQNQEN
APOBEC3A inh – blocks human APOBEC3A ssDNA deamination. P31941. recombinant A3A, FAM/TAMRA ssDNA deamination fluorescence. inhibition, % at 20 µM. 330,000 compounds, 0.41% hits;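 active means at least 40% inhibition at 20 µM here, with at most 30% in a related deaminase screen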
Hits are given with their value; - = inactive; . = no result given. An excerpt weighted towards active compounds, which were near 3.6% of everything screened.

SMILES | PHOSPHO1 block | Wnt act | MITF TRPM1 HTS | esBAF inh | APOBEC3G inh | APOBEC3A inh
CCOC(=O)/C(C#N)=C(C)/C=C1\Sc2ccccc2N1CC | - | - | - | 67.2 | - | -
Cc1cccc(-c2nc(C#N)c(N3CCCCCC3)o2)c1 | - | . | - | 73 | - | -
CCOC(=O)CCSc1n[nH]c(=S)s1 | - | - | - | . | - | -
CCOC(=O)/C=C1\SCC(=O)N1CC(=O)Nc1ccc2c(c1)CCC2 | - | 43.5 | - | - | - | -
Cc1ccc(/C=C/S(=O)(=O)NCC(=O)OCC(=O)Nc2ccc(C(N)=O)cc2)cc1 | . | - | - | . | - | -
C[C@@H](NC(=O)C[C@H]1CC[C@@H](NC(=O)Nc2ccc3c(c2)OCO3)[C@H](CO)O1)c1ccccc1 | . | . | . | - | . | .
O=C(NCC1CCCO1)c1cccc(C(=O)NCC2CCCO2)c1 (stereo not given) | - | - | . | - | - | -
Clc1ccc(/C=N/Nc2nc(Cl)nc3ccccc23)cc1 | - | . | . | 58 | - | -
O=Nc1ccc(NOC(=O)c2ccccc2Br)cc1 | - | . | - | . | - | -
c1ccc(-c2nn[nH]n2)cc1 | - | - | - | . | - | -
CCOC(=O)c1ccc(CNC(=O)c2cc(COc3ccccc3SC)on2)o1 | - | - | 103.2 | 54.3 | - | -
CCc1sc(NC(=O)CN2CCOCC2)nc1-c1ccccc1 | - | - | - | - | - | -
O=C(c1ccc2nc(Cc3cccc(Cl)c3)oc2c1)N1CCOCC1 | - | - | 102 | . | - | -
CCOc1ccc(CN(C(=O)c2cc3ccccc3oc2=O)C2CCS(=O)(=O)C2)cc1 (stereo not given) | - | - | - | 76.4 | - | -
O=C(COc1ccc(S(=O)(=O)N2CCOCC2)cc1)NCCCn1ccnc1 | - | - | - | - | - | -
COCCOC(=O)C1=C(C)NC2=C(C(=O)CCC2)C1c1cc2c(cc1Br)OCO2 (stereo not given) | - | . | - | - | - | -
CC(C)NC(=O)Nc1ccc2c(c1)C(=O)N([C@H](C)CO)C[C@H](C)[C@H](CN(C)CC1CC1)OCCCC[C@@H](C)O2 | . | . | . | - | . | .
Cc1noc(C)c1NC(=O)Nc1ccc2c(c1)C(=O)N([C@H](C)CO)C[C@H](C)[C@H](CN(C)C(=O)Nc1ccc(C(F)(F)F)cc1)OCCCC[C@H](C)O2 | . | . | . | - | . | .
Cc1cccc(S(=O)(=O)N(C)C[C@@H]2OCc3ccccc3-c3ccccc3C(=O)N([C@@H](C)CO)C[C@@H]2C)c1 | . | . | . | - | . | .
CCN1CCN(C(c2ccccc2)c2nnnn2Cc2ccc3c(c2)OCO3)CC1 (stereo not given) | 61 | - | - | - | - | -
C[C@@H]1CN([C@@H](C)CO)C(=O)c2cc(NS(=O)(=O)c3ccc(Cl)cc3)ccc2O[C@@H](C)CCCCO[C@H]1CN(C)S(=O)(=O)c1ccccc1 | . | . | . | - | . | .
COc1ccc2cc(-c3ccsc3)ncc2c1 | . | 41.2 | - | - | - | -
C[C@H]1CN([C@@H](C)CO)C(=O)c2cc(Br)cnc2O[C@H]1CN(C)S(=O)(=O)c1ccccc1 | . | . | . | - | . | .
C/C(=C\C(=O)c1ccc(C)cc1)Nc1cccc(O)c1 | - | . | - | 72 | - | -
Cc1ccc(C)c(S(=O)(=O)Nc2cc(SCC(=O)O)c(O)c3ccccc23)c1 | 70.9 | . | - | . | . | .
SMILES | PHOSPHO1 block | Wnt act | MITF TRPM1 HTS | esBAF inh | APOBEC3G inh | APOBEC3A inh
COCCn1c(COc2ccc(C)cc2)nc2ccccc21 | - | - | - | 64.1 | - | -
COc1ccc(CN(C(=O)c2cc3ccccc3oc2=O)C2CCCC2)cc1 | - | - | - | . | - | -
O=S(=O)(c1cccs1)N1CCN(c2ccccc2F)CC1 | - | - | - | - | - | -
c1ccc2oc(-c3ccc4nc[nH]c4c3)nc2c1 | - | . | 98 | 47 | - | -
C=CCn1c(COc2ccccc2)nc2ccccc21 | . | - | - | 49.6 | - | -
O=C(C[C@H]1C=C[C@H](NS(=O)(=O)c2ccccc2)[C@H](CO)O1)NCc1ccncn1 | . | . | . | - | . | .
COC(=O)c1c(NC(=O)c2cnccn2)sc2c1CCC2 | - | . | - | - | - | -
COC(=O)CCC/C=C1/SCC(NC(=O)c2ccccc2)C1=O (stereo not given) | 64.4 | . | - | . | - | -
COc1ccc(/C=C(/NC(=O)c2ccccc2Cl)C(=O)O)cc1 | - | 47 | - | . | - | -
CN(CC(=O)Nc1ccc(Cl)c(S(=O)(=O)N(C)C)c1)Cc1ccccc1 | - | - | - | 65 | - | -
N#Cc1c(N)[nH]c(=S)c(C#N)c1-c1ccccc1 | 96 | . | - | - | - | -

Source: PubChem (several laboratories)
